# Only some compounds are listed: those with a hit (about 4% of all), similar ones and a draw of the others.
# Gli-Sufu block: Gli-Sufu pathway antagonism | inhibition, % at 5 µM | Sufu-KO-LIGHT fibroblasts, Gli luciferase reporter luminescence | 0.74% of 340,000 active;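 active = inhibition above about 55%, limit read from the data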;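 note: 0% = DMSO-treated cells and 100% = wells with medium but no cells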
# 697 NFkB inh: inhibitors of the PMA/ionomycin-induced NF-kB reporter in 697 B cells. 0.33% of 330,000 active. AID 435022. inhibition, % at 4 µM. 697 B-cell NF-kB luciferase reporter, 16 h; in the data active = inhibition above about 35%
# Mdm2 MdmX PPI: human Mdm2/MdmX binding inhibition; inhibition, % at 8 µM; 3% of 330,000 active; SaOS-2 split-luciferase Mdm2/MdmX complementation, luminescence; O15151+Q00987;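 active = inhibition of at least 50% at 8 µM in the primary screen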
# Jurkat NFkB inh: inhibitors of the PMA/ionomycin-induced NF-kB reporter in Jurkat cells. PMA/ionomycin-induced NF-kB luciferase reporter, luminescence. inhibition, % at 4 µM. 0.53% of 330,000 active. AID 435003; in the data active = inhibition above about 50%
# Beta apoptosis: blocks beta cell apoptosis; 0.8% of 300,000 active; INS-1E cytokine-induced death, ATP luminescence, 48 h; percent of positive-control rescue, neutral wells zero; protection from apoptosis, % (concentration not given with the values);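 active = Every replicate reaches about 75%, or at least half do and their mean reaches it too, limit read from the data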;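 note: 0% = cytokine-treated negative control wells and 100% = positive control rescue; higher means more ATP so stronger rescue from cytokine killing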
# Mdm2 MdmX conf: human Mdm2/MdmX binding inhibition, confirmed; shares compounds with Mdm2 MdmX PPI; luminescent assay; inhibition, % at 8 µM; 55% of 10,000 active; AID 489028; in the data active = inhibition above about 40%
# FLuc counter: counter-screen for Mdm2/MdmX inhibitors: full-length luciferase | 77% of 6,200 active | shares compounds with Mdm2 MdmX PPI | SaOS-2 full-length luciferase counterscreen, luminescence | inhibition, % at 8 µM;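 active = mean inhibition at 8 µM reaching about 37%, which flags the compound as non-specific, limit read from the data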;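 note: p53-null SaOS-2 cells with luciferase driven by a doxycycline-inducible promoter; compound on cells about two nights before reading with doxycycline added after day one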
# Numbers without * were called inactive; / = no result given.
SMILES,Gli-Sufu block,697 NFkB inh,Mdm2 MdmX PPI,Jurkat NFkB inh,Beta apoptosis,Mdm2 MdmX conf,FLuc counter
Cc1ccccc1-n1nnnc1Sc1nnnn1-c1ccccc1,12,-74,98*,30,60,83*,54*
COc1ccc(OC)c(CCNC(=O)C(C)n2nc(C)c3c(C)n(-c4ccccc4)nc3c2=O)c1 (centres undefined),10,1,6,3,0,/,/
O=C(N/N=C/c1cc(Cl)ccc1O)c1ccccc1Br,11,14,54*,-1,110*,58*,44*
Cc1ccc(CCN2CC(C(=O)NCCCN3CCCCC3)CC2=O)cc1 (centres undefined),-30,9,26,10,1,/,/
O=C1CN(C(=O)c2ccc(Cl)c(S(=O)(=O)N3CCc4ccccc43)c2)c2ccccc2N1,-1,-20,86*,5,11,78*,64*
O=[N+]([O-])c1cc2c(cc1CN1CCN(CCOCCO)CC1)OCO2,9,-7,16,16,-4,/,/
CCOC(=O)Nc1ccc2nc(Sc3ccc(Cl)cc3)sc2c1,38,-42,47,33,20,/,/
COc1cccc(N=Nc2c(N)[nH]n3c(=O)cc(-c4ccccc4)nc23)c1,-3,12,62*,8,26,34,/
Cc1[nH]c2ccccc2c(=O)c1C(=O)/C=C/c1ccccc1,9,-72,100*,29,25,100*,52*
O=C(CNC(=O)C(c1ccccc1)c1ccccc1)N/N=C\c1cccc(O)c1,-2,22,-6,4,-2,/,/
CN1C(=O)/C(=C\c2cc(N=Nc3ccccc3)ccc2O)SC1=S,6,-9,91*,6,13,54*,34
O=C(N/N=C/c1cccs1)c1cccc(NC(=O)c2ccc(Cl)cc2)c1,/,8,57*,-2,67,3,/
CC(=O)Nc1nonc1-c1nc2ccccc2n1CCC(C)C,/,3,56*,18,3,50*,45*
COc1ccc(-c2cc(=O)oc3cc(OC(=O)C4CCCCC4)c(Cl)cc23)cc1,/,-3,75*,10,-10,84*,52*
O=C(c1ccc(Cl)cc1)C(CN1CCCC1)c1ccccc1 (centres undefined),6,-113,71*,8,61,34,/
Cc1ccn2c(NC3CCCC3)c(-c3ccncc3)nc2c1,8,12,-26,5,-5,/,/
Cc1c(Cc2ccccc2)c(=O)oc2c(C)c(OCC(=O)Nc3ccc(C#N)cc3)ccc12,-1,-14,5,-3,-3,/,/
O=C(NNC(=O)c1cc(-c2ccc(Cl)cc2Cl)nc2ccccc12)Nc1ccccc1,1,1,64*,9,7,38,/
Cc1[nH]n(-c2ccccc2)c(=O)c1N=Nc1c(O)cc(S(=O)(=O)N(C)C)c2ccccc12,26,-4,82*,-3,111*,80*,57*
O=C(CNC1=NCCC1)c1ccc(Cl)cc1,2,-6,23,14,/,/,/
Cc1nc2scc(-c3ccccc3)c2c(=O)n1N=C1C=CC(=O)C=C1,20,-9,70*,14,/,42*,13
CCCCN1C=CC(=C2C(=O)c3ccccc3C2=O)C=C1,/,-33,84*,-4,38,79*,53*
Oc1ccc(Nc2nc(N3CCCC3)c3ccccc3n2)cc1,58*,-43,85*,-15,99*,16,/
Cc1cc(=O)oc2cc(NC(=O)CN3C(=O)NC(C)(c4ccccc4)C3=O)ccc12 (centres undefined),-1,13,-21,-6,-3,/,/
O=c1[nH]c(=O)n(Cc2ccccc2)c2nc(-c3ccc(C(F)(F)F)cc3)n(CCO)c12,-13,-9,-7,-16,1,/,/
SMILES,Gli-Sufu block,697 NFkB inh,Mdm2 MdmX PPI,Jurkat NFkB inh,Beta apoptosis,Mdm2 MdmX conf,FLuc counter
Cc1ccc(NC(=O)c2cc(C)nc3ccccc23)cc1,30,7,10,12,0,/,/
CC(C)(C)NC(=O)C[C@H]1C[C@H](C(=O)N2CCCCC2)[C@@]2(CCc3ccccc3)c3[nH]c4ccc(Cl)cc4c3CCN2C1=O,1,1,52*,/,/,32,73*
CCNC(=O)NC1(C(=O)N2CCC(Cc3ccccc3)CC2)CCCCC1,2,-5,8,-3,12,/,/
Cc1cc([N+](=O)[O-])c(NCCCCCCO)c([N+](=O)[O-])c1,-3,-25,-19,-15,-2,/,/
O=C(N/N=C/c1cc([N+](=O)[O-])ccc1O)c1ccc(COc2ccc3c(c2)CCC3)o1,-56,-98,94*,8,105*,72*,51*
CN(C(=O)c1ccc(S(=O)(=O)c2cccc(Cl)c2)c([N+](=O)[O-])c1)C1CCCCC1,/,-25,73*,13,-9,60*,29
CCCCCCCCCCOC(=O)Cn1c(COc2cccc(C)c2)[n+](C)c2ccccc21,/,6,86*,35,99*,71*,25
CCOc1ccc(-n2nnnc2SCC(=O)Nc2ccc(NC(C)=O)cc2)cc1,-9,7,57*,-1,-5,6,/
COc1ccc(/C=C2\SC(=S)N(CCCC(=O)N3CCOCC3)C2=O)cc1,9,31,30,5,-15,/,/
CCOc1ccc(S(=O)(=O)NCCC(=O)OCC(=O)c2ccc[nH]2)cc1,17,-20,-9,-7,3,/,/
Oc1ccc2ccccc2c1C=NCc1cn2ccsc2n1,3,4,51*,6,-8,4,/
Nn1cnnc1SCC(=O)Nc1ccc(C2CCCCC2)cc1,-32,-49,-21,-19,-2,/,/
CCc1cc(C(=O)N/N=C/c2ccc(O)cc2O)c2ccccc2n1,13,-50,63*,14,93*,64*,36*
Cc1cc(C)nc(SCc2ccc(C(=O)N/N=C/c3cccc(O)c3O)cc2)n1,84*,-123,75*,42,95*,68*,35
Cc1nc(Nc2ccc(C(=O)O)cc2)nc(Nc2ccc(C(=O)O)cc2)c1[N+](=O)[O-],-1,11,-3,14,-7,/,/
Cc1ccc(S(=O)(=O)N/N=C\c2cn(CC(N)=O)c3ccccc23)cc1C,-3,-11,52*,-3,-4,28,/
CCC(C)Sc1ccc(-c2nc3ccc(C)cn3c2NCc2ccccc2)cc1 (centres undefined),-58,-61,-32,4,/,/,/

# Assay outcomes from PubChem BioAssay.
